# Compound activity deposited in PubChem by several laboratories.
# Compounds with a hit are over-represented: about 12% of the library has one in this group of screens.
# PostGolgi ctrl – growth inhibition of yeast control strain, primary screen, counter-screen for post-Golgi transport modulator project. efflux-deficient yeast background strain, growth absorbance A615, 16 h. inhibition, % at 10 µM. 5% of 98,000 active. AID 738, 2007
# PostGolgi yeast – phenotypic screen on post-Golgi transport, primary screen. post-Golgi transport phenotypic cell assay. inhibition, % at 10 µM. 0.9% of 98,000 active;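 further: yeast cells grown in 1536-well plates; yeast grown about 18 h at 30C before absorbance read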
# hDAT+cocaine – changed hDAT dopamine uptake under cocaine IC80, either direction, primary screen, cocaine antagonist project, cell-based, LLC-PK1 hDAT, [14C]-dopamine uptake, MLSMR. Sodium-dependent dopamine transporter (Homo sapiens), Q01959. LLC-PK1 hDAT cells, [14C]-dopamine uptake with cocaine IC80; actives deviate in either direction. B-score at 10 µM. 1.3% of 110,000 active;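 active means Z score or B-score, a plate-position-corrected score, falls beyond the plate's 99.7% confidence bounds, in either direction; inactive means both scores lie inside the 99.7% bounds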
# Cav32 inh – Cav3.2 calcium influx blockers – cell-based, Fluo-4 calcium fluorescence, FDSS, MLSMR library, primary screen | 4% of 100,000 active | Cav3.2-expressing cells; active compounds read low | B-score at 10 µM | AID 449739, 2010 | Voltage-dependent T-type calcium channel subunit alpha-1H (Homo sapiens), O95180;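 active means single-dose well whose peak fluorescence ratio is a statistical outlier from its plate by either plate-standardised score or position-corrected B-score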
# PLAP act – PLAP enzyme activators, biochemical, luminescence, HTS; Alkaline phosphatase, placental type (Homo sapiens), P05187; purified PLAP enzyme, luminescent substrate read-out; active compounds read high; activation fold at 20 µM; 1.2% of 96,000 active; AID 696, 2007; in the data active means activation fold above about 2
# D1 allo mod – D1 CRE-luciferase signal change, two-sided – cell-based, HEK293 D1, dopamine EC30, D1 allosteric modulator project, primary screen | 5.9% of 58,000 active | dopamine EC30 potentiation; actives deviate in either direction | B-score at 10 µM;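 active means luminescence count or its row- and column-corrected plate score outside the 99.7% band of the plate's sample wells, on either side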
# Target sequence (P21728 whole entry, looked up): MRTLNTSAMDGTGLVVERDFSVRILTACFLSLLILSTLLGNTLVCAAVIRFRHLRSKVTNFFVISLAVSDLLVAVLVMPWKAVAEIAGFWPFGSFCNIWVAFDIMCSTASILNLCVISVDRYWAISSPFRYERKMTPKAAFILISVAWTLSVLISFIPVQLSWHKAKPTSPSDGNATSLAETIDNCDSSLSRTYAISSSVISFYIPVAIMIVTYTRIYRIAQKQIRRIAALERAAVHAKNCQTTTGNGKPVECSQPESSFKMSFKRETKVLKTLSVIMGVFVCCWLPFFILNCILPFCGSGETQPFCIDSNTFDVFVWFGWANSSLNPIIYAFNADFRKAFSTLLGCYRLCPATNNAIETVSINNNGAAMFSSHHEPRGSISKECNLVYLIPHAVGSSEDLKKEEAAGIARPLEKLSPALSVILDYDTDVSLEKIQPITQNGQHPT
# A number is an active result; - = inactive; . = not tested or not shown. Unless noted, no stated cut-off is given here; in the data, active means inhibition above about 30%; inactive means the rest.
SMILES,PostGolgi ctrl,PostGolgi yeast,hDAT+cocaine,Cav32 inh,PLAP act,D1 allo mod
CNc1nc(Oc2ccc(C(=O)OC)cc2)nc(SC)n1,.,.,-,-,.,.
O=C(Nc1nccs1)c1cc2sccc2n1Cc1ccc(Cl)cc1,-,-,-,-,-,.
Cc1ccc(OS(=O)(=O)c2ccccc2)c(/C=N/N=C2\NC(=O)C(C)S2)c1 (stereo not drawn),41,-,-,-,.,.
Cc1c(C(=O)NCc2ccccn2)oc2ccccc12,-,-,-,-,-,-
COc1ccccc1N1CCN(C(=O)Nc2cccc(Cl)c2)CC1,-,-,-,-,-,.
Cc1nn(Cc2ccc(Cl)cc2)c(C)c1NC(=O)c1noc2c1CCc1ccccc1-2,41.8,-,-,-,-,.
CCN1CCN(CCC(=O)Nc2ccccc2OC)CC1,-,-,-,-,-,-
CCOC(=O)c1ccc(CSc2n[nH]c(C)n2)o1,-,-,-,-,2,-
Cc1ccc(C)c(N2CCN(C(=O)c3ccc(NS(=O)(=O)c4c(C)noc4C)cc3)CC2)c1,-,-,-,-8.3,-,-
Cc1ccc2oc(=O)n(Cc3ccccc3OC(C)C)c2c1,-,-,-,-6,-,-
CC(=O)n1cc(C(C[N+](=O)[O-])SCCN)c2ccccc21 (stereo not drawn),-,-,-,-3.78,-,.
COc1cc(OC)c2ccc(=O)oc2c1C(CCN1CCCC1)c1ccc2c(c1)OCO2 (stereo not drawn),.,.,1.1,-,.,.
Cc1ccc(-n2c(C)cc3c2CC(C)(C)CC3=O)cc1C,31,-,-,-,-,.
COc1ccc(C(=O)CSc2nnc(CNC(=O)c3ccc(OC)c(OC)c3)n2C)cc1,-,-,-,-,-,-
Cn1c(C(=O)Nc2ccc3c(c2)OCCO3)cc2sccc21,-,-,2.2,-,-,-2.7
Cc1cc(-c2ccccc2)c2c3c(cn2n1)c(=O)n(C)c(=O)n3C,-,-,-,-,-,-
CCC(C)n1c(SC(C)C#N)nc2ccccc2c1=O (stereo not drawn),-,-,-,-,-,-4.8
